An excerpt weighted towards active compounds, which were near 19% of everything screened.
KB-V1 cytotox: kills drug-selected multidrug resistant KB-V1 cells; AID 1347076; KB-V1 MDR cells viability, CellTiter-Glo, 72 h; 3.4% of 400,000 active; Potency, µM (highest dose often 46.1 µM), actives largely listed as cytotoxic; further: nearly all actives have a fitted effect of over 60% in size
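Potencies derive from concentration-effect curves fitted to normalized luminescence (CellTiter-Glo) of KB-V1 cells treated for 72 h at 37 degrees C in phenol-red-free DMEM containing 10% FBS.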
KB-3-1 tox: KB-3-1 parental cell cytotoxicity | KB-3-1 viability, CellTiter-Glo ATP luminescence, 72 h | Potency, µM (highest dose often 46.1 µM), usual class: cytotoxic | 1.4% of 400,000 active; further: nearly all actives have a fitted effect of over 60% in size
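Here the drug-naive KB-3-1 line serves as comparator for MDR sub-line selectivity; cells received compound titrations, 72 h at 37 °C, then CellTiter-Glo readout.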
HT1080 IDH1KD tx: kills HT-1080 cells with IDH1 knockdown | Potency, µM (top dose mostly 46.1 µM), for the others: at the highest dose activity, negative = toxicity, most hits filed as cytotoxic | HT-1080 IDH1 knockdown viability, ATP luminescence, 48 h | 2% of 360,000 active;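 further: 0% = DMSO wells and -100% = cell-free medium wells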
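HT-1080-IDH1KD cells (IDH1 knocked down), 750/well in RPMI with 5% FBS, treated with compound 48 h at 37 degrees C. Viability by CellTiter-Glo luminescence, normalised to DMSO and no-cell wells; concentration-response curves classed.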
HT1080-NT tox: kills 2HG-producing HT-1080-NT fibrosarcoma cells; HT-1080-NT fibrosarcoma viability, CellTiter-Glo ATP luminescence, 48 h; Potency, µM (top dose mostly 46.1 µM), for the others: top-dose activity, negative = less viability, most hits filed as cytotoxic; 1.6% of 360,000 active;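 further: NT is the 2HG producing partner of a matched IDH1 knockdown line; 0% = DMSO-treated cells and -100% = media-only wells without cells; nearly all actives have a fitted effect of over 55% in size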
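Fibrosarcoma NT cells, 750 per well in 5% FBS RPMI, were exposed to compound for 48 hours. Viability: CellTiter-Glo luminescence.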
DT40 TDP1 CPT: growth inhibition of DT40 Tdp1-/-;hTDP1 cells with camptothecin (screen for TDP1 inhibitors); chicken DT40 Tdp1-/-;hTDP1 cells + 20 nM CPT, ATP luminescence, 48 h; 12% of 420,000 active; Potency, µM (top dose mostly 46.2 µM), inactives show at the top dose activity change, negative = growth inhibition, actives largely listed as inhibitors; further: nearly all actives have a fitted effect of over 55% in size
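Chicken DT40 Tdp1-/- cells stably complemented with human TDP1 were seeded at 400 cells/well in medium containing 20 nM camptothecin, exposed to pin-transferred compounds, and grown at 37 °C for at least 48 hr. Viability was read as ATP luminescence.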
TDP1 cell noCPT: qHTS for Inhibitors of human tyrosyl-DNA phosphodiesterase 1 (TDP1): qHTS in cells in absence of CPT; DT40 Tdp1-/- hTDP1 cells, no CPT, ATP luminescence, 48 h; Potency, µM (titrated, usually from 46.2 µM), inactives show at the highest dose activity change, negative = growth inhibition, hits mostly inhibitors; 15% of 420,000 active; further: nearly all actives have a fitted effect of over 55% in size
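No-CPT arm: Tdp1-/-;hTDP1 DT40 cells (400/well) plus compounds, incubated ≥48 hr at 37 °C. Readout CellTiter-Glo luminescence.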
* marks the source's active call; other numbers are inactive results; i = inactive; ? = inconclusive; nt = no result shown; [ ] = remark or other dose. The call rests on the fitted dose curve; in most records, active means well fitted curve in the direction sought with a large enough effect; inconclusive means small, poorly fitted or top-dose-only effect, or another doubt; inactive means no such curve, though single readings can be large; an effect the other way counts as inactive or inconclusive. Unless noted, on the % scale 0 is the no-effect control and ±100 the full control effect; potency means the concentration at half of the fitted maximal effect.

SMILES | KB-V1 cytotox | KB-3-1 tox | HT1080 IDH1KD tx | HT1080-NT tox | DT40 TDP1 CPT | TDP1 cell noCPT
CC(C)NC(=O)NC(=O)COC(=O)/C=C/c1ccccc1[N+](=O)[O-] | i | i | 9% | 1% | 8% | -2%
COc1cccc(-c2nc(S(=O)(=O)c3ccccc3)c(NCc3ccccc3)o2)c1 | i | i | nt | nt | ? | ?
CC(C)c1ccc(NS(=O)(=O)c2ccc(Cl)nc2)cc1 | i | i | -19% | -23% | -20% | -29%
Cc1nn(-c2ccccc2)c2nc(N)c(C#N)c(-c3ccc(O)c(O)c3)c12 | i | ? | ? | ? | ? | ?
CCOC(=O)c1ccccc1O | nt | nt | nt | nt | 3% | 14%
Cc1[nH][nH]c(=O)c1C(c1c(C)[nH][nH]c1=O)c1cn(Cc2ccccc2Cl)c2ccccc12 | 18µM* | 7.3µM* | 18µM* | ? | 5.8µM* | 5.2µM*
Cc1cc(C)cc(OCc2cc(=O)n3cc(C)sc3n2)c1 | i | i | nt | nt | -3% | -4%
CC(CNC(=O)c1csc2c1CCCCC2)c1ccccc1 (stereo unspecified) | i | i | nt | nt | 21µM* | 16µM*
C[C@@H](C1[C@@H](O)CC2C3C=CC4C[C@@H](O)CC[C@]4(C)[C@H]3CC[C@@]21C)[C@@H]1CCCCN1 (stereo partly specified) | nt | nt | nt | nt | 1.6µM* | 1.2µM*
CC(C)c1ccc2[nH]c(O)c(N=NC(=O)c3cccc(S(=O)(=O)N4CCCCC4)c3)c2c1 | 2.3µM* | ? | 4% | 6% | 12µM* | 9.2µM*
CCOC(=O)c1c(CSc2nc(C)cc(C)c2C#N)n(C)c2cc(Br)c(OC(C)=O)cc12 | ? | ? | 5% | ? | ? | 26µM*
Cc1ccn2c(=O)c(C(=O)NCCc3ccccc3)c(O)nc2c1 | ? | i | nt | nt | ? | 23µM*
Cc1nc2c(cnn2-c2ccccc2Cl)c(=O)n1-c1ccc(C(C)C)cc1 | ? | ? | -16% | 0% | ? | 21µM*
COc1cc(Cl)c(C)cc1N1C(=O)[C@@H]2C[C@H]1CN2Cc1ccccn1 | nt | nt | nt | nt | -3% | -17%
COc1ccc(-c2cn3c(n2)sc2cc(C(=O)NC4CCCc5ccccc54)ccc23)cc1 (stereo unspecified) | nt | nt | nt | nt | 8.2µM* | 5.8µM*
O=C(NCc1ccco1)C(C(=O)c1ccccc1)n1ccccc1=O (stereo unspecified) | i | i | -2% | -3% | 0% | ?
Cc1oc(-c2ccc(Cl)cc2)nc1CN1CCCC(C(=O)NCc2cccnc2)C1 (stereo unspecified) | 2.3µM* | 2.6µM* | ? | ? | 9.2µM* | 12µM*
C[C@@H]1CCCCO[C@H](CN(C)C(=O)Cc2ccccc2)[C@@H](C)CN([C@H](C)CO)C(=O)c2cc(N(C)C)ccc2O1 | i | i | 3% | 3% | 3% | 0%
CCOc1ccc(C2c3cc(OC)c(OC)cc3CC(=O)N2c2ccccc2)cc1 (stereo unspecified) | i | i | -22% | 1% | -14% | -30%
O=c1ccc(-c2ccccc2)nn1Cc1ccc(Cl)cc1 | i | i | -6% | -1% | ? | 16µM*
COC(=O)c1sc(S(=O)(=O)N2CCC(C(N)=O)CC2)c(C(=O)OC)c1C | i | i | -8% | -1% | 1% | -10%
Cn1cc(C(=O)NCc2ccc(Cl)cc2)c(=O)c2cc(S(=O)(=O)N3CCOCC3)ccc21 | i | i | 0% | 0% | -26% | ?
COc1ccc(N(CC(=O)Nc2cc(OC)cc(OC)c2)S(=O)(=O)c2c(C)noc2C)cc1 | i | ? | nt | nt | 7.3µM* | 5.8µM*
COc1ccccc1NC(=O)c1cc2c(CO)cnc(C)c2oc1=Nc1cccc(C(N)=O)c1 | i | i | 2% | -2% | 5.2µM* | 1.8µM*
O=C(N/N=C1\CCCc2ccccc21)c1ccccc1Cl | i | i | -1% | 2% | 2.1µM* | -25%
SMILES | KB-V1 cytotox | KB-3-1 tox | HT1080 IDH1KD tx | HT1080-NT tox | DT40 TDP1 CPT | TDP1 cell noCPT
COC(=O)C(Cc1ccc(OC(=O)c2ccc(Cl)cc2)cc1)N1Cc2ccccc2C1=O (stereo unspecified) | i | i | -3% | -4% | ? | ?
COc1cc(O)ccc1-c1nc2cc(C)ccn2c1Nc1ccccc1C | ? | i | nt | nt | 13µM* | 26µM*
COc1ccc(CN2CCC(CO)(Cc3ccccc3C(F)(F)F)CC2)c(F)c1 | i | i | -9% | -6% | 16µM* | 18µM*
O=C(Cn1c2ccccc2c2nc3n(c(=O)c21)CCS3)Nc1ccccc1 | i | i | -2% | 0% | 21µM* | ?
Cc1ccc(S(=O)(=O)NNC(=O)Nc2ccc([N+](=O)[O-])cc2)c(C)c1 | i | i | -7% | 0% | ? | ?
COc1ccc2[nH]c(=O)cc(C(=O)O)c2c1 | i | i | 5% | 8% | 0% | -3%
CC1(C)CC(=O)C(C(c2ccc(Br)cc2)C2C(=O)CC(C)(C)CC2=O)C(=O)C1 | i | i | 5% | -3% | 25% | 9%
Oc1ccc(/C=N/n2c3ccccc3c3ccccc32)cc1 | i | i | 23µM* | ? | ? | 16µM*
O=C(NCCc1c[nH]c2ccccc12)C(=O)NCC1OCCN1S(=O)(=O)c1cc(F)ccc1F (stereo unspecified) | ? | i | -29% | -13% | ? | ?
COc1ccc(-c2csc(NC(=O)c3ccc(OCC(=O)N4CCOCC4)c(OC)c3)n2)cc1OC | ? | ? | -15% | -9% | 16µM* | 15µM*
Cc1ccc(/C=C/c2nc3ccccc3[nH]2)cc1 | nt | nt | nt | nt | 10µM* | 13µM*
CCc1ccc(OCC(=O)N/N=C(\C)c2ccc(-n3ccnc3)cc2)cc1 | i | i | 1% | 0% | ? | 16µM*
CCn1cc(C(=O)NCCc2ccc(OC)cc2)c(=O)c2ccc(C)nc21 | i | i | 17% | 12% | ? | 23µM*
CCN(CC)CCCNC(=O)c1nn(-c2ccc(OC)cc2)c(=O)c2c1c1ccccc1n2C | i | i | nt | nt | 4% | 7%
Cc1ccc(S(=O)(=O)CC2CSc3nc4ccccc4n32)cc1 (stereo unspecified) | 0.52µM* | 0.73µM* | ? | -7% | 1.8µM* | 1.8µM*
COc1cccc(NC(=S)NN2CCN(C)CC2)c1 | i | i | -8%[9.24 µM] | -1% | 29µM* | 0%
Cc1ccc(NC(=S)N/N=C2/CCCCc3ccccc32)cc1 | i | i | -29% | -21% | ? | ?
COC(=O)c1c(Oc2ccc(C(C)=O)cc2)nnc(-c2ccccc2)c1-c1ccccc1 | i | ? | nt | nt | 18µM* | ?
CCN(CC)c1cccc(OCC(=O)N2c3ccccc3CC2C)c1 (stereo unspecified) | i | i | -19% | -7% | ? | 18µM*
COC(=O)[C@]12CCCCC=C1N(Cc1ccccc1)C(=O)[C@H](CC(=O)NCc1ccc(OC)c(OC)c1)C2 | ? | i | -5% | 13% | 23µM* | 23µM*
